Results filed as inconclusive are left out. Activity calls are given as the source filed them. Unless noted, calls come from the whole dose curve; as a rule, active = well fitted curve in the direction sought with a large enough effect; inconclusive = small, poorly fitted or top-dose-only effect, or another doubt; inactive = no such curve, though single readings can be large; an effect the other way counts as inactive or inconclusive.

Experiment [1] deals with Ubiquitin carboxyl-terminal hydrolase 2 (Homo sapiens) (UniProt O75604). Description: qHTS Validation Assay for Inhibitors of Ubiquitin-specific Protease USP2a Using CHOP2 as the Reporter (AID 463106). In outline: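 Readout was coupled fluorescence (Ex 485/Em 531 nm), read 60 min after adding 25 nM final Ub-CHOP2 and 25 nM reporter substrate. Beforehand, 10 nM final USP2 core had 30 min at RT with compound in pH 8.0 buffer. Curves were fitted after normalization to NEM and flagged for artifacts using time-zero reads.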
A general note: qHTS replaces the single test concentration by a dilution series.

For experiment [2], the target named is DNA polymerase III PolC-type (Bacillus subtilis (strain 168)) (UniProt P13267). The experiment in a line: qHTS Validation Assay for the Inhibitors of DNA Replication in Gram-Positive Bacteria (AID 485295).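 Note: reconstituted holoenzyme with PolC plus beta clamp SSB and primase; PicoGreen fluorescence of double-stranded DNA made on primed circular M13 template; series mostly up to about 57 µM.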 In outline:
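Primed replication of single-stranded M13Gori by a four-protein B. subtilis holoenzyme is measured at room temperature. Double-stranded product is quantified by PicoGreen fluorescence after an EDTA stop; inhibition is scaled between DMSO and EDTA controls.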

The target of experiment [3] is Tumor susceptibility gene 101 protein (Homo sapiens) (UniProt Q99816). The experiment in a line: qHTS Validation Assay for Iinhibitors of HIV-1 Budding by Blocking the Interaction of PTAP/TSG101 (AID 485342; calls by dose curve). In outline:
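Fluorescence anisotropy measured PTAP-Tsg101 interaction. Final concentrations were 10 uM protein domain and 50 nM labeled peptide, equilibrated 20 min at room temperature.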

Experiment [4] is described as follows: qHTS Validation Assay to Find Inhibitors of Chronic Active B-Cell Receptor Signaling (AID 485345; active = well fitted curve in the direction sought with a large enough effect in the main read-out, with a control signal flat, not every such curve was filed as active). In outline: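 Read-out: ratio of filter-corrected green (IkappaBalpha fusion) to red (native) luciferase signal in doxycycline-induced TMD8 cells after 4 h at 37C. Titration spanned 46 uM–3 nM; Data were normalised to basal cells and 10 uM MG-132 wells.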
The target in experiment [5] is Beta-2 adrenergic receptor (Homo sapiens) (UniProt P07550). Description: qHTS validation assay of beta-arrestin-biased ligands of beta2-adrenergic receptor (AID 485366). The procedure, abridged:
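Agonism was measured as beta-arrestin recruitment to recombinant beta2-AR, releasing tTA to drive luciferase. Cells were exposed for 18 hr at 37 degrees C to a series up to 46 microM. %Activity from corrected luminescence gave concentration-response curves.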

The target of experiment [6] is ATP-dependent 6-phosphofructokinase (Trypanosoma brucei brucei) (UniProt O15648). The experiment in a line: qHTS Validation Assay to Find Inhibitors of T. brucei phosphofructokinase (AID 485368). The note with it: outcome: dose series up to 57.5 µM. In outline:
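ADP-Glo luminescence, two-step: residual ATP depleted, then ADP converted to ATP for luciferase. Enzyme 1.25 nM, F6P 0.5 mM, ATP 0.1 mM, pH 8.0 TEA buffer, 45 min RT. Curves fitted and classed by quality and efficacy.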

Experiment [7] in a line: Quantitative high throughput screen for delayed death inhibitors of the malarial parasite plastid, 96 hour incubation (AID 488745). Note: nearly all actives have a fitted effect of over 70% in size. Note: potency is the fitted concentration of half-maximal effect. The procedure, abridged:
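Luciferase-expressing P. falciparum, infected RBCs 2% Hct/0.1% parasitemia (final); 96 h cpd exposure, 37 C, 5% CO2; RPMI 1640 + 0.5% Albumax, bicarbonate, gentamycin. Readout: luminescence loss = growth inhibition.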

Experiment [8] in a line: Quantitative high throughput screen for delayed death inhibitors of the malarial parasite plastid, 48 hour incubation (AID 488752). Note: nearly all actives have a fitted effect of over 65% in size. Note: potency is the fitted concentration of half-maximal effect. In outline: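 Luciferase-expressing P. falciparum in RBCs, 2% Hct, 0.1% parasitemia final; RPMI 1640 + 0.5% Albumax; 48 h, 37 C, 5% CO2; luminescence readout, signal drop = growth inhibition.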
Experiment [9] addresses Thioredoxin reductase 1, cytoplasmic (Rattus norvegicus) (UniProt O89049). The experiment in a line: qHTS Assay for Substrates of Mammalian Selenoprotein Thioredoxin Reductase 1 (TrxR1) (AID 488772).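 Note: series mostly up to about 57 µM; a drop in NADPH fluorescence below the no-compound background marks a TrxR1 substrate.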 In outline: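 In this dual-purpose format, potential substrates are identified from the first fluorescence read after selenite addition, not from the 8-minute delta. Rat enzyme is preincubated with NADPH and then with compound at ~22 deg C.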

Experiment [10] shares this target. The experiment in a line: qHTS Assay for Inhibitors of Mammalian Selenoprotein Thioredoxin Reductase 1 (TrxR1) (AID 488773).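 Note: drop in NADPH fluorescence over an 8 min run after selenite addition; series mostly up to about 57 µM; nearly all actives have a fitted effect of over 40% in size.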 The following applies: Potency: inhibition. The procedure, abridged: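 Inhibition is scored from the loss of NADPH fluorescence between first and last reads of an 8-min kinetic run. Selenite (400 uM) was the substrate, added after 15 min compound preincubation at room temperature.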

Experiment [11] has as its target Flap endonuclease 1 (Homo sapiens) (UniProt P39748). The experiment in a line: qHTS Validation Assay for the Inhibitors of Human Flap endonuclease 1 (FEN1) (AID 488816). In outline:
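qHTS format: compounds and 10 nM FEN1 incubated 15 min at room temperature before adding 50 nM substrate. Cleavage followed by reads at 0 and 15 min; normalized data fitted to a four-parameter Hill curve.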

The target in experiment [12] is M-phase phosphoprotein 8 (Homo sapiens) (UniProt Q99549). Description: qHTS Validation Assay for Inhibitors for MPP8 Chromodomain Interactions with Methylated Histone Tails (AID 488949).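 Note: AlphaScreen signal from MPP8 chromodomain bound to biotinylated H3K9me3 peptide; top concentration of the series differs between compounds; nearly all actives have a fitted effect of over 55% in size.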 In outline: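 Disruption of the preformed MPP8–trimethyl-H3K9 peptide complex (both 50 nM, 30 min, RT) is measured after 30 min compound exposure, using AlphaScreen proximity beads; aurintricarboxylic acid titration serves as plate control.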

Experiment [13] addresses Chromobox protein homolog 1 (Homo sapiens) (UniProt P83916). The experiment in a line: qHTS Validation Assay for Inhibitors of HP1-beta Chromodomain Interactions with Methylated Histone Tails (AID 488953).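 Note: loss of AlphaScreen luminescence from HP1-beta binding biotinylated H3K9me3 peptide; series mostly up to about 110 µM; nearly all actives have a fitted effect of over 50% in size.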 In outline: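 AlphaScreen proximity readout: streptavidin donor and Ni-chelate acceptor beads, 10 ug/mL final, 30 min dark, RT. Complex of 50 nM HP1-beta and 50 nM b-H3(1-18)K9me3 formed 30 min, then compound-treated 30 min; PBS pH 7.4/0.01% Tween-20.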

Experiment [14] addresses Methanococcus maripaludis chaperonin (MmCpn) (UniProt Q6LX38). The experiment in a line: High-Throughput Screening for Modulators of Cytosolic Chaperonin Activity: MmCpn Primary Screen (AID 488978).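 Note: 50 nM MmCpn enzyme hydrolysing 30 µM ATP at 37 °C.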 In outline:
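Measures ATPase turnover of the M. maripaludis chaperonin (50 nM final) against 30 uM ATP over 10 min at 37C, with compound added 5 min beforehand at room temperature. ADP is quantified by HTRF immunodetection.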

Experiment [15] has as its target Transient receptor potential cation channel subfamily V member 1 (Homo sapiens) (UniProt Q8NER1). Description: HTS Assay for Compounds that Act as Enhancers of the Vanilloid Receptor 1 (AID 488979). The procedure, abridged:
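Calcium influx kinetics via Fluo-8 (480/520 nm) in TRPV1-expressing cells, 2000/well cultured overnight at 35.5C. Compound-alone read 3 min (agonist phase), followed by EC20 capsaicin challenge for 2 min (enhancer phase).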

In experiment [16] the target is D(1A) dopamine receptor (Homo sapiens) (UniProt P21728). Description: HTS Assay for Allosteric Agonists of the Human D1 Dopamine Receptor: Primary Screen for Potentiators (AID 488982). In outline: (§1)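 Calcium flux in an inducible, force-coupled HEK293 Trex D1 line (overnight at 30 C): agonist mode is the 180 s kinetic read after compound; potentiator mode is the following 180 s read after dopamine at EC20.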

Experiment [17] has as its target ATP-dependent 6-phosphofructokinase (Trypanosoma brucei brucei) (UniProt O15648). Description: qHTS Assay to Find Inhibitors of T. brucei phosphofructokinase: hit validation (AID 492961).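 Note: luminescence reports ADP formed as PFK phosphorylates fructose-6-phosphate with ATP; series mostly up to about 51 µM.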 In outline: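 ADP-Glo luminescence read-out of ADP formed by 1.25 nM PFK from 0.1 mM ATP and 0.5 mM F6P (TEA pH 8.0, 45 min, RT). Compounds titrated; activity normalized to no-enzyme and full-enzyme controls.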

The target in experiment [18] is Thyrotropin receptor (Homo sapiens) (UniProt P16473). Description: qHTS Assay for Antagonists of the Thyroid Stimulating Hormone Receptor (AID 488980). Note: series mostly up to about 58 µM. In outline:
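Cells expressing human TSHR (HEK293) are dispensed in HBSS/HEPES containing 70 uM RO 20-1724, compound is added, then TSH at EC80 (4 nM final). Antibody in lysis buffer follows, 30 minutes at room temperature before HTRF detection.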

In experiment [19] the target is D(1A) dopamine receptor (Homo sapiens) (UniProt P21728). The experiment in a line: HTS Assay for Allosteric Agonists of the Human D1 Dopamine Receptor: Primary Screen for Agonists (AID 488981). The procedure, abridged: as §1
The target is the same in experiment [20]. Description: HTS Assay for Allosteric Agonists of the Human D1 Dopamine Receptor: Primary Screen for Antagonists (AID 488983).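 Note: calcium flux response to an EC80 dopamine challenge measured with no-wash dye; nearly all actives have a fitted effect of over 65% in size.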 The procedure, abridged:
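Calcium flux readout, no-wash dye, inducible HEK293 T-REx D1 line (force-coupled). Compound added after 10 s baseline, 180 s kinetic read; then dopamine at EC80, further 180 s read.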

Chain of D(1A) dopamine receptor (Homo sapiens) (P21728 whole entry, looked up): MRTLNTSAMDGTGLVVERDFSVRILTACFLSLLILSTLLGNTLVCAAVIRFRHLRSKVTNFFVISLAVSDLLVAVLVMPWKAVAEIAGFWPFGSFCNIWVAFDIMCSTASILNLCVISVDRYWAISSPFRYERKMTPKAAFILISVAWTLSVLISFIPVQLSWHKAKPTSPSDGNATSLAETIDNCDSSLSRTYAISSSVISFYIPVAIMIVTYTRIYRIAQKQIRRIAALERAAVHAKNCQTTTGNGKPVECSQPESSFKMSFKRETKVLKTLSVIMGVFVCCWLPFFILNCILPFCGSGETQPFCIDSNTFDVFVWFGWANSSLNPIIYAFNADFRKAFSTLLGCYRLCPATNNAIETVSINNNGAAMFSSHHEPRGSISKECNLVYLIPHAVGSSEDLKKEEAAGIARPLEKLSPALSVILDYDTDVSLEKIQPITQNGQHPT
Chain of Thyrotropin receptor (Homo sapiens) (P16473 whole entry, looked up): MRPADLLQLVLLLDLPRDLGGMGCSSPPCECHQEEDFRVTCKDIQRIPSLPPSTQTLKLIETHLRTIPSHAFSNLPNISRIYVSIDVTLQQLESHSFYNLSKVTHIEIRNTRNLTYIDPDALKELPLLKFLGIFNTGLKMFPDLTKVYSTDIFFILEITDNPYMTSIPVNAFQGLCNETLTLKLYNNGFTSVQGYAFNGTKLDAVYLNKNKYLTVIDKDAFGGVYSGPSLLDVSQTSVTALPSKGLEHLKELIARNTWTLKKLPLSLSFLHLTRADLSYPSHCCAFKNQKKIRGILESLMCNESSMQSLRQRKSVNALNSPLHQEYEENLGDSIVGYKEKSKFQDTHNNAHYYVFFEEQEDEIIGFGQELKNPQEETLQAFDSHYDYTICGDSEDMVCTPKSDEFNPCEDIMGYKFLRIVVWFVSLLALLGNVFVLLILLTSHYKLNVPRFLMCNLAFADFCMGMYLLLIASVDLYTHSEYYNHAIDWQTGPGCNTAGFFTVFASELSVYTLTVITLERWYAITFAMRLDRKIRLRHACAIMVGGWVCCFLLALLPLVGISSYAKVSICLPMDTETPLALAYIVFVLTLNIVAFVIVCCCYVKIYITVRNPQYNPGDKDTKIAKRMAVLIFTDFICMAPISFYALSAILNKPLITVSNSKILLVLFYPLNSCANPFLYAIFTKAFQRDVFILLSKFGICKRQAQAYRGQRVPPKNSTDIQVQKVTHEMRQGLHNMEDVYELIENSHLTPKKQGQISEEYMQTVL
Chain of M-phase phosphoprotein 8 (Homo sapiens) (Q99549 whole entry, looked up): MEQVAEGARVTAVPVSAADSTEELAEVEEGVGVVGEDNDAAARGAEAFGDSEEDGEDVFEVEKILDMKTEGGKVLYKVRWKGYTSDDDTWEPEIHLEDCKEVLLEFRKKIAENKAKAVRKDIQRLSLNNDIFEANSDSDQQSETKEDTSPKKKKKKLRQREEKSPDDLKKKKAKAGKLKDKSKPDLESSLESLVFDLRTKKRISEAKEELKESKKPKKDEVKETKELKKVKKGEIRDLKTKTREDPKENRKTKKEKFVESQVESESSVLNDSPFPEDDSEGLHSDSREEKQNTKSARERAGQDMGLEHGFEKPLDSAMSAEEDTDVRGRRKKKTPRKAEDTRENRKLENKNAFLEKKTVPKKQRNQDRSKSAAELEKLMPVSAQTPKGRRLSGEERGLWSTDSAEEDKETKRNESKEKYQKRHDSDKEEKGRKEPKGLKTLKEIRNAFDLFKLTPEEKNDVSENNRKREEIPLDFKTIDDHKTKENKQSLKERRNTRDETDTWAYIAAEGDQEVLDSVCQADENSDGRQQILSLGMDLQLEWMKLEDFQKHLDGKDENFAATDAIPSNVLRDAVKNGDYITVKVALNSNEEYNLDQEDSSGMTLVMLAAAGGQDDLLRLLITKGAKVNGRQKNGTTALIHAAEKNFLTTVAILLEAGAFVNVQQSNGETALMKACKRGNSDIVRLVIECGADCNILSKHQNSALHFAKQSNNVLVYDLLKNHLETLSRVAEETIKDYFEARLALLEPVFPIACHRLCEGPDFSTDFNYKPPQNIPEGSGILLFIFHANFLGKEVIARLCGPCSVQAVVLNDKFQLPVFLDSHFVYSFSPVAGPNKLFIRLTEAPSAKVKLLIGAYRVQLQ
Chain of Thioredoxin reductase 1, cytoplasmic (Rattus norvegicus) (O89049 whole entry, looked up): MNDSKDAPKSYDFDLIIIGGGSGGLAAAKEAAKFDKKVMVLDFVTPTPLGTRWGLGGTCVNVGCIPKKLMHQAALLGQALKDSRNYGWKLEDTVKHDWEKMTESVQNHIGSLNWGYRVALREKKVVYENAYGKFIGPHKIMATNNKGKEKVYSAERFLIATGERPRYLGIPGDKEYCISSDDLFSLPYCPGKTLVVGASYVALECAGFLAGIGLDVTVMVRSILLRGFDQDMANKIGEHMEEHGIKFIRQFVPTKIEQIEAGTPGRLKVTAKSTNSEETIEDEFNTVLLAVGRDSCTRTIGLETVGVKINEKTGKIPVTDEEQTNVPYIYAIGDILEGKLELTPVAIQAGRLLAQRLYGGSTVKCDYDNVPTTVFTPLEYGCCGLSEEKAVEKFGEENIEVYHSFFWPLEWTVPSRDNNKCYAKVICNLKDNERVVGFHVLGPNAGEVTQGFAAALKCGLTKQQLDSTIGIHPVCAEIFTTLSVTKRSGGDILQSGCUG
Chain of Chromobox protein homolog 1 (Homo sapiens) (P83916 whole entry, looked up): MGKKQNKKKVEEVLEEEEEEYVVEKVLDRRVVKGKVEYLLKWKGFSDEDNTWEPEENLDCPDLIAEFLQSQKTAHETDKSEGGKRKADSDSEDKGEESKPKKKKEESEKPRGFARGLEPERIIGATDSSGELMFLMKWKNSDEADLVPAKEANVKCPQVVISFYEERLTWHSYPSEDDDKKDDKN
Chain of Flap endonuclease 1 (Homo sapiens) (P39748 whole entry, looked up): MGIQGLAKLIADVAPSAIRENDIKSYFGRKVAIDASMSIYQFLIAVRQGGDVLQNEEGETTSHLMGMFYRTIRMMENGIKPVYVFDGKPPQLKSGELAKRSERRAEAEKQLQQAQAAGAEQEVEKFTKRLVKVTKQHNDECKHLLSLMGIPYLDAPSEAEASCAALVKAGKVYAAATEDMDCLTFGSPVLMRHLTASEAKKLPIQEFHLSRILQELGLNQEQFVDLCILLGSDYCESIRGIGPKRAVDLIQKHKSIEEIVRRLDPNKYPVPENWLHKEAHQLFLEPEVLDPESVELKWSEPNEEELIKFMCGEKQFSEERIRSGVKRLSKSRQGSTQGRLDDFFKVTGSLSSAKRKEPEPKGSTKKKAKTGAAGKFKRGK
Chain of Methanococcus maripaludis chaperonin (MmCpn) (Q6LX38 1-543): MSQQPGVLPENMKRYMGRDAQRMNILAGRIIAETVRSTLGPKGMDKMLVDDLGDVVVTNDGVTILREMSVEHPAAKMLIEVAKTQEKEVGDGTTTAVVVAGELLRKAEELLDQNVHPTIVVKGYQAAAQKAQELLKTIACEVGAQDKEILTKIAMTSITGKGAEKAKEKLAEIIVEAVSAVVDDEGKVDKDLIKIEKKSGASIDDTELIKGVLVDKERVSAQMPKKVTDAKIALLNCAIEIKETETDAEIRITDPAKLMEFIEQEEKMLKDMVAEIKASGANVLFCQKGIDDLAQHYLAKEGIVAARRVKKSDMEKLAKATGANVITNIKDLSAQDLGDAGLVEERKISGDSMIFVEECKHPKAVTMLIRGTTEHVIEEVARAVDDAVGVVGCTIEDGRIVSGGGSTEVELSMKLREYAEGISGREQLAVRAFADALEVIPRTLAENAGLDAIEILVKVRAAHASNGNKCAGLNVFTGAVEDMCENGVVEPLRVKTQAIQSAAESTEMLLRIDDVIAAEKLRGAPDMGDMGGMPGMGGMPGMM
Chain of Transient receptor potential cation channel subfamily V member 1 (Homo sapiens) (Q8NER1 whole entry, looked up): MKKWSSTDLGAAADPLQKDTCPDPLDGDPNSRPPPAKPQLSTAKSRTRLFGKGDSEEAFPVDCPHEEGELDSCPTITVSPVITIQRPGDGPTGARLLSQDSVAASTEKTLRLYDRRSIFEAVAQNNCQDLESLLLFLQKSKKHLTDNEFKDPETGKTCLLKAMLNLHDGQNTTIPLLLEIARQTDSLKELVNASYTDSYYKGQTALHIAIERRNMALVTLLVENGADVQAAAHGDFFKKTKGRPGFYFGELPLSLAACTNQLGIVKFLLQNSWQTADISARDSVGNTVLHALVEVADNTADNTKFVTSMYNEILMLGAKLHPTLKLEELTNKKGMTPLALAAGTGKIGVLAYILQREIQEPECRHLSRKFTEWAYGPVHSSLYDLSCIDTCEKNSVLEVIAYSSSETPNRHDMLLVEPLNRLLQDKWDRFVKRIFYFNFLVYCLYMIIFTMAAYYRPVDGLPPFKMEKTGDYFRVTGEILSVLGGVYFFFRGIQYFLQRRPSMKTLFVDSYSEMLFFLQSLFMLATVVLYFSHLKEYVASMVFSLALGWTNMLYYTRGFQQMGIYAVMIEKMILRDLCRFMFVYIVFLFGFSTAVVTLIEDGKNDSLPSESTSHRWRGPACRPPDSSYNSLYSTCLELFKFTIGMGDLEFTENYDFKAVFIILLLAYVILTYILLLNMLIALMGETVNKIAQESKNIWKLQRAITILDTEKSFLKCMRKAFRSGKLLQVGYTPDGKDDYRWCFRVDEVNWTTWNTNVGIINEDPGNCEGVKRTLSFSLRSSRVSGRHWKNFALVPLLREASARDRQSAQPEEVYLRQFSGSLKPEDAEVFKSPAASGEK
Chain of ATP-dependent 6-phosphofructokinase (Trypanosoma brucei brucei) (O15648 whole entry, looked up): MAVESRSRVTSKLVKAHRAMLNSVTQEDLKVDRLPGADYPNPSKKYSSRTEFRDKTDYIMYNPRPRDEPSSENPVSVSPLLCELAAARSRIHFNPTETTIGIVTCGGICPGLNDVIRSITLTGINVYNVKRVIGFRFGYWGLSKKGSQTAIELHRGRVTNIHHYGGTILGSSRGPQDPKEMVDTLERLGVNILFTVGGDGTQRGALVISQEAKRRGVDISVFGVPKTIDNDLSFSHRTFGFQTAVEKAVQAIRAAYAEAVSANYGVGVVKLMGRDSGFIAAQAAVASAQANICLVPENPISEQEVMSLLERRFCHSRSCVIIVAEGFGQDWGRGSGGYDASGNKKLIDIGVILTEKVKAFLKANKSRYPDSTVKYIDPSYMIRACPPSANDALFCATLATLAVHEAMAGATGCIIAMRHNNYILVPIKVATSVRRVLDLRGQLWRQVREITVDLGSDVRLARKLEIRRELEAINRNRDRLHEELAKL

As for `OC(CN1CCC(Cc2ccc(F)cc2)CC1)c1ccc(Cl)cc1` (configuration not stated), the compound was classed as inactive in experiment [1], in experiment [3], in experiment [4], in [5], in experiment [6] and in experiment [9]. Moreover, the outcome in experiment [14], in experiment [15] and in experiment [17] was inactive. Moreover, the Potency result in [2], in experiment [10], in experiment [11], in experiment [12], in experiment [13] and in experiment [16] was “inactive” throughout. Also, the Potency was 2.94 µM (active) in [7] and 3.29 µM (active) in [8].
Take `CCC(C)N(C)C(=O)c1cc2ccccc2c(-c2ccccc2Cl)n1` (configuration not stated): the result in experiment [1], in experiment [3], in [4], in experiment [5], in experiment [9] and in [14] was inactive. Also, the outcome in [15] and in experiment [18] was inactive. For the same compound, the Potency result in experiment [2], in experiment [10], in [11], in experiment [12], in experiment [13] and in experiment [19] was “inactive” each time. Also, the Potency entry in [16] and in experiment [20] was “inactive” throughout.
Consider `O=C1CCC(N2C(=O)c3ccccc3C2=O)C(=O)N1` (configuration not stated), for which the compound was classed as inactive in experiment [1], in experiment [3], in [4], in experiment [5], in experiment [6] and in [9]. In addition, the result in [14], in [15] and in [18] was inactive. Also, the Potency result in [2], in experiment [7], in experiment [8], in experiment [10], in [11] and in experiment [12] was “inactive” in each case. In addition, the Potency entry in [13], in [19], in experiment [16] and in experiment [20] was “inactive” throughout.
As to `CNC[C@H](O)c1cccc(O)c1`, the compound was classed as inactive in experiment [1], in experiment [3], in experiment [4], in [5], in [6] and in [9]. The result in [14], in [15], in [18] and in experiment [17] was inactive. Besides, the Potency entry in [2], in experiment [7], in [8], in experiment [10], in experiment [11] and in experiment [12] was “inactive” throughout. Besides, the Potency entry in experiment [13], in experiment [19] and in experiment [16] was “inactive” throughout.
For the compound `NS(=O)(=O)c1cc2c(cc1Cl)NC=NS2(=O)=O`, the call in [1], in [3], in experiment [4], in [5], in [9] and in experiment [14] was inactive. The result in [15] and in [18] was inactive. In addition, the Potency result in experiment [2], in experiment [7], in experiment [8], in experiment [10], in experiment [11] and in [12] was “inactive” throughout. For the same compound, the Potency entry in experiment [13], in experiment [19], in [16] and in experiment [20] was “inactive” throughout.
Take `C1COC(NC(C2CC2)C2CC2)=N1`: the compound was classed as inactive in [1], in [3], in experiment [4], in experiment [5], in experiment [6] and in experiment [9]. In addition, the result in [14], in experiment [15] and in experiment [18] was inactive. Moreover, the Potency result in experiment [2], in [8], in experiment [10], in [11], in experiment [12] and in [19] was “inactive” in each case. The Potency entry in [16] and in experiment [20] was “inactive” each time.
On to `CCN(CC)CCCC(C)Nc1ccnc2cc(Cl)ccc12` (configuration not stated), for which the result in experiment [1], in experiment [3], in experiment [4], in experiment [5], in [6] and in [9] was inactive. Further, the result in experiment [14] and in experiment [15] was inactive. Also, the Potency entry in experiment [2], in experiment [10], in [11], in experiment [12], in experiment [13] and in experiment [19] was “inactive” each time. For the same compound, the Potency result in [16] and in experiment [20] was “inactive” each time. Moreover, the results for the Potency in [7] and in [8] were 0.262 µM (active) and 0.165 µM (active), respectively.
Take `NC(=O)c1cnccn1`: the compound was classed as inactive in experiment [1], in experiment [3], in [4], in [5], in experiment [6] and in experiment [9]. Further, the compound was classed as inactive in [14] and in experiment [15]. In addition, the Potency result in [2], in experiment [7], in [8], in experiment [10], in experiment [11] and in experiment [12] was “inactive” in each case. In addition, the Potency result in [13], in [19], in experiment [16] and in experiment [20] was “inactive” each time.
